# Source: PubChem
# KDM5B inh – KDM5B demethylase inhibition; Q9UGL1; KDM5B demethylase, FDH-coupled NADH fluorescence (FDH is formaldehyde dehydrogenase); Potency, µM (doses to about 57.7 µM), most hits filed as inhibitors; hit rate 2.6% among 220,000; active = well fitted inhibition curve with a large enough effect; inconclusive = small, poorly fitted or top-dose-only effect; inactive = no such curve, though single readings can be large or run the other way; also: potency is read from the fitted curve at half-maximal effect; 0% is about no effect; nearly all actives have a fitted effect of over 70% in size
# Target sequence (Q9UGL1 whole entry, looked up): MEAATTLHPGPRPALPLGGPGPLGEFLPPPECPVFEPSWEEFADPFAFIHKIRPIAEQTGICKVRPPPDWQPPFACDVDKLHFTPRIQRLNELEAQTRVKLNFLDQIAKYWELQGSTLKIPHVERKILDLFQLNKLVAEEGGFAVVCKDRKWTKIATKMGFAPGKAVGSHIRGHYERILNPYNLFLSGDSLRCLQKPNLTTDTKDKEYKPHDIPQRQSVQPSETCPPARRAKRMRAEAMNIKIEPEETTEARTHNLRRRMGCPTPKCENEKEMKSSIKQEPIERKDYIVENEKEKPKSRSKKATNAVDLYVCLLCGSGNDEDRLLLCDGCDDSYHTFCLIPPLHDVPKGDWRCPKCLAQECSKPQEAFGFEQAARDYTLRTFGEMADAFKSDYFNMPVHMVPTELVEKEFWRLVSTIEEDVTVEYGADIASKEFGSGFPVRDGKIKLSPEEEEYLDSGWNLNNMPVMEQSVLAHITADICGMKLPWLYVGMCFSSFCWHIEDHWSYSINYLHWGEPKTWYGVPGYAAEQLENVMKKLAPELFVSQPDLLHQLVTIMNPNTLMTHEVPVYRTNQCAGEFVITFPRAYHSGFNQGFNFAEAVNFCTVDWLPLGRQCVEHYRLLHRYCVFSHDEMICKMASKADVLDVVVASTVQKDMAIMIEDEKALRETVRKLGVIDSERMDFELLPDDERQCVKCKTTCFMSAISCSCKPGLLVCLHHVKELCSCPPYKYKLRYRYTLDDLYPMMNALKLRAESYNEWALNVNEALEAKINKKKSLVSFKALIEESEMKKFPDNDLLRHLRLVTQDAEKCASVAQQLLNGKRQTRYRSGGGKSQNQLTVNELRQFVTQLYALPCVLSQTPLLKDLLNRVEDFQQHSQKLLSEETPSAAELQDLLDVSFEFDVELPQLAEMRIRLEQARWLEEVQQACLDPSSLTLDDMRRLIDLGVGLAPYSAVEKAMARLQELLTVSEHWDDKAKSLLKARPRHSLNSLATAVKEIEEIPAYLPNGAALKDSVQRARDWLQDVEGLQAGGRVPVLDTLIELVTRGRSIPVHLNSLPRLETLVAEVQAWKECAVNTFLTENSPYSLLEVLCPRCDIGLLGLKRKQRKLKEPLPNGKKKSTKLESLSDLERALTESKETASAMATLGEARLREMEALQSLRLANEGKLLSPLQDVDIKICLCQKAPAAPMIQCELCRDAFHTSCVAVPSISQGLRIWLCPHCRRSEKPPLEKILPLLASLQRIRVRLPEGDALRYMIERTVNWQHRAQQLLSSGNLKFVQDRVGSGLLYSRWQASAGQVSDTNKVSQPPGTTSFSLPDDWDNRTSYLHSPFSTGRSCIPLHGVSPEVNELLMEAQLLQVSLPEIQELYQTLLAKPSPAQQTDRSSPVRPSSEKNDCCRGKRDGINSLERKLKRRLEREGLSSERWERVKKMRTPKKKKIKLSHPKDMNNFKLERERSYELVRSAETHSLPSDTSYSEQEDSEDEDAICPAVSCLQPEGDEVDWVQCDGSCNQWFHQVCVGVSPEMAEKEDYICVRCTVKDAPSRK
#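 Compound dilutions met 200 nM (final) KDM5BΔAP for 10 min at room temperature before substrate addition. The substrate mix held 12.5 µM H3K4me3 with cofactors 25 µM α-ketoglutarate and 50 µM Fe²⁺. NADH signal gain over 30 min defined activity.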
# IP6K1 inh – inhibitors of human IP6K1 | Q92551 | IP6K1 kinase, ADP-Glo luminescence, 2 h; active compounds read low | activity change, % (series mostly up to about 58 µM) | hit rate 0.81% among 140,000; in the data active = activity change below about -25%; also: % is scaled to controls: 0 for no effect and ±100 for the full control effect
#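 ADP-Glo luminescence measures ADP made by human IP6K1 during a 2 h RT reaction with ATP/IP6 (mix at 1.3 mM/130 uM); top library doses 57.5 and 19.1 uM final.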
# * marks the source's active call; other numbers are inactive results; i = inactive; ? = inconclusive; / = no result shown. An excerpt weighted towards active compounds, which were near 2.7% of everything screened.
SMILES,KDM5B inh,IP6K1 inh
COCCN(C)C[C@@H]1CN(C(=O)c2ccc(-c3ccc(C)o3)cc2)C[C@@H]1CO,i,8
Cc1ccccc1NC(=O)Nc1ccc2nc(N3CCOCC3)cc(C)c2c1,i,/
Cc1nnc(-c2cc(N3CCN(c4ccccn4)CC3)ccn2)n1-c1ccccc1,i,-8
Cc1c(-c2ccccc2F)[nH]c2ccc(CNC(=O)C3C=CCN3)cc12 (configuration not stated),28µM*,-17
Cc1ccccc1CN1C(=O)C(O)(CC(=O)c2cccnc2)c2ccccc21 (configuration not stated),i,/
Cn1c2c(c3cc(F)ccc31)CN(C(=O)Nc1ccc(Cl)cc1)CC2,?,5
COc1ccc(CC(=O)N[C@@H]2CN(c3ccccn3)C[C@H]2CN(C)C)cc1,28µM*,0
CC1(C(=O)NCCN2CCOCC2)CCCc2cnc(NCc3ccccc3)nc21 (configuration not stated),35µM*,2
CC(=O)c1c(C)[nH]c(C(=O)OC(C)C(=O)Nc2ccc(Cl)cn2)c1C (configuration not stated),i,/
CN(Cc1ccc(C#N)cc1)Cc1ccco1,i,/
COc1ccc(-c2cc(-c3cccc(C(N)=O)c3)cn3cncc23)cc1,?,-7
CCN(CC)c1cc(CCC(=O)NCc2cc(OC)ccc2OC)ccn1,14µM*,0
CC(C)n1cc(-c2cc(C(=O)N(C)Cc3cccnc3)c3cc(F)ccc3n2)cn1,25µM*,-7
CN1CCCCCC1C(=O)N1CCN(c2ccc(C#N)cn2)CC1 (configuration not stated),28µM*,5
Cc1ccc(C(=O)N2C(C(=O)N3CCCC3)COC23CCN(C(=O)c2ccccc2C)CC3)cc1 (configuration not stated),i,23
CN(C)C(C(=O)N1CCN(c2ncccc2C#N)CC1)c1cccc(F)c1 (configuration not stated),?,-7
c1ccc(CN2CCNc3cnc(Nc4ccc(N5CCOCC5)cc4)cc3C2)cc1,?,-9
COc1cccc(CNC(=O)CCNc2cnc3cnccn23)c1,20µM*,11
CCOCC(=O)N1CCC(O)(c2ccccc2)[C@H](N2CCCC2)C1 (some centres not stated),10µM*,17
O=C1NC(=NC2CCCCC2)C2(CCCN(Cc3cccnc3)C2)N1c1cc(F)cc(F)c1 (configuration not stated),i,-2
O=C(NCCc1csc(-c2ncccn2)n1)C1NCCc2[nH]cnc21 (configuration not stated),i,-11
N#CC(C(=O)NCc1ccccc1)=C1CCCCCC1,i,/
Cc1cccc(-n2nc(-c3c(C)nc4scc(CC(=O)NC(C)C)n4c3=O)cc2C)c1C,25µM*,10
CN(C)Cc1nnc(C2CC(NC(=O)c3ccnnc3)C2)n1C (configuration not stated),i,13
CC(C)(CO)NCc1cccc2ccccc12,i,/
SMILES,KDM5B inh,IP6K1 inh
COc1ccc(-c2ccc3c(c2)C(=O)N2CC[C@H](NC(=O)COCC(=O)O)[C@H]2C(=O)N3)cc1,20µM*,-2
COc1ccc(Nc2ccnc(N3CCC(NC(=O)c4ccc(Cl)nc4)CC3)n2)cc1,/,-5
Cc1cn2nc(C(=O)NCCCc3ccccc3)cc2c(N2CCCC2)n1,25µM*,5
CC(=O)N1CCN(C(=O)c2cnc(N)nc2-c2ccccc2)CC(O)C1 (configuration not stated),25µM*,5
c1ccc(C2=Nn3c(nnc3-c3ccccn3)SC2)cc1,i,/
COc1ccc(Cl)cc1N1CC(c2nc3ccccc3n2C)CC1=O (configuration not stated),i,/
O=C(NC1CCCC1)c1ccc(-c2ccc(N3CCSCC3)nc2)cc1,28µM*,-1
Cc1nn(-c2ccccc2)c2c1C(C)N(C1CCCN([S+](=O)([O-])c3ccccc3)C1)C2=O (configuration not stated),/,8
CC(C)c1ccc(C(O)Cn2ccn3nc(-c4ccc(F)cc4)cc3c2=O)cc1 (configuration not stated),25µM*,0
CO/N=C/c1ccc(OC)c(Cl)c1,i,/
Cc1ccccc1CC(=O)NCc1nnc2c(-c3nc(C(C)C)no3)cccn12,22µM*,-5
COc1ccc(-c2cc(C(=O)Nc3cccc(C(F)(F)F)c3)c3cnn(C)c3n2)cc1,/,-9
O=C(c1cccc2[nH]ccc12)N1CCC2(CC1)CN(c1ncccn1)CC2CO (configuration not stated),32µM*,11
O=C(NC1CCCN(c2cc(-c3ccccc3)[nH]n2)C1)c1ccc2nc[nH]c2c1 (configuration not stated),i,0
CCCCn1c(=O)n(CC(=O)Nc2ccc3c(c2)OCCO3)c(=O)c2c1ncn2C1CCCC1,i,/
Cc1ccc(CNC(=O)CCCNC(=O)C(C)(C)C)cc1,i,/
NCCCN1C(=O)CC[C@H]2CN(C(=O)c3cnn4ccccc34)CC[C@H]21,22µM*,9
O=C(Nc1ccc2c(c1)OCO2)C1CCCN(c2cnn(Cc3ccccc3)c(=O)c2)C1 (configuration not stated),?,15
COC(=O)N(Cc1cccc(N2CCN([S+](=O)([O-])c3c(Cl)cccc3Cl)CC2)c1F)C(C)C,/,4
CCCNC(=O)Cc1csc2nc(C)c(-c3cc(C)n(-c4ccccc4CC)n3)c(=O)n12,?,5
CCCCN1C(=O)C(=O)N(Cc2cc(=O)oc3cc(C)ccc23)C1=O,i,/
O[C@@H]1CC(CNCC2CCCC2)(COc2cccnc2)C[C@@H]1O (some centres not stated),i,6
CCOC(=O)c1nc(NC(C)c2ccccc2)c2ccccc2n1 (configuration not stated),i,/
CC(=O)N1CCC2(CC1)CN(Cc1ccncc1)Cc1ccccc1O2,56µM*,7
O=C(CCc1cc2n(n1)CCCNC2)Nc1ccccc1CCc1ccccn1,i,-18
SMILES,KDM5B inh,IP6K1 inh
COCCN1CCCC2(CCN(c3ccc4ccccc4n3)C2)C1=O (configuration not stated),?,-2
O=S(=O)(c1ccc2c(c1)CCC2)N1CCCC1Cc1noc(-c2ccccc2)n1 (configuration not stated),/,0
COc1ccc2nc(C[C@@H]3C[C@@H](C(C)C)[C@H](CNCc4ccccc4OC)C=C3C)[nH]c2c1,?,13
COC(=O)[C@@H]1Cc2c([nH]c3ccccc23)[C@H]2C[C@H](NCCCn3ccnc3)C[C@@H](c3ccccc3F)N21,?,4
COc1ccccc1-c1nc(C(=O)N2CCN(c3ncccn3)CC2)n2ccncc12,?,11
Cc1cc(C)cc(-c2ccc(CN3CCCC(N[S+](=O)([O-])c4c(C)noc4C)C3)cc2)c1 (configuration not stated),/,2
c1cncc(-c2ccnc(NCC(c3cccnc3)N3CCCCC3)n2)c1 (configuration not stated),32µM*,52
CCOC(=O)[C@@H]1CN(C(=O)Nc2ccccc2)[C@H]2c3ccc(OC)cc3O[C@@H]12,/,13
CNC(=O)c1cccc(-c2cnc(Nc3ccccc3)c3c2CCO3)c1,32µM*,-18
CCCC(=O)NC(C)C(=O)N1CCN(c2ccccn2)CC1 (configuration not stated),25µM*,7
Cc1ccccc1CN1CCc2nc(C(=O)NCCOc3ccccc3)oc2CC1,32µM*,1
CC1=C(C(=O)Nc2ccc(C(=O)NCCC(C)C)c(Cl)c2)SCCO1,i,/
c1cc(-c2noc([C@@H]3CCCN3Cc3ncc[nH]3)n2)cc(N2CCCC2)n1,40µM*,17
